Tests used:
Assay in all cases: log2 ratio of Biotin-Ahx-Ub-VS probe labelling (fragment/DMSO); higher = less target engagement (more negative = stronger competition), active = hit call of the paper (q ≤ 0.05, log2 ratio ≤ -1)
Details in all cases: compound concentration: 200 uM; treatment time: 3 h
[1] = target: T1, USP19 (UniProt O94966)
T1 sequence (whole entry): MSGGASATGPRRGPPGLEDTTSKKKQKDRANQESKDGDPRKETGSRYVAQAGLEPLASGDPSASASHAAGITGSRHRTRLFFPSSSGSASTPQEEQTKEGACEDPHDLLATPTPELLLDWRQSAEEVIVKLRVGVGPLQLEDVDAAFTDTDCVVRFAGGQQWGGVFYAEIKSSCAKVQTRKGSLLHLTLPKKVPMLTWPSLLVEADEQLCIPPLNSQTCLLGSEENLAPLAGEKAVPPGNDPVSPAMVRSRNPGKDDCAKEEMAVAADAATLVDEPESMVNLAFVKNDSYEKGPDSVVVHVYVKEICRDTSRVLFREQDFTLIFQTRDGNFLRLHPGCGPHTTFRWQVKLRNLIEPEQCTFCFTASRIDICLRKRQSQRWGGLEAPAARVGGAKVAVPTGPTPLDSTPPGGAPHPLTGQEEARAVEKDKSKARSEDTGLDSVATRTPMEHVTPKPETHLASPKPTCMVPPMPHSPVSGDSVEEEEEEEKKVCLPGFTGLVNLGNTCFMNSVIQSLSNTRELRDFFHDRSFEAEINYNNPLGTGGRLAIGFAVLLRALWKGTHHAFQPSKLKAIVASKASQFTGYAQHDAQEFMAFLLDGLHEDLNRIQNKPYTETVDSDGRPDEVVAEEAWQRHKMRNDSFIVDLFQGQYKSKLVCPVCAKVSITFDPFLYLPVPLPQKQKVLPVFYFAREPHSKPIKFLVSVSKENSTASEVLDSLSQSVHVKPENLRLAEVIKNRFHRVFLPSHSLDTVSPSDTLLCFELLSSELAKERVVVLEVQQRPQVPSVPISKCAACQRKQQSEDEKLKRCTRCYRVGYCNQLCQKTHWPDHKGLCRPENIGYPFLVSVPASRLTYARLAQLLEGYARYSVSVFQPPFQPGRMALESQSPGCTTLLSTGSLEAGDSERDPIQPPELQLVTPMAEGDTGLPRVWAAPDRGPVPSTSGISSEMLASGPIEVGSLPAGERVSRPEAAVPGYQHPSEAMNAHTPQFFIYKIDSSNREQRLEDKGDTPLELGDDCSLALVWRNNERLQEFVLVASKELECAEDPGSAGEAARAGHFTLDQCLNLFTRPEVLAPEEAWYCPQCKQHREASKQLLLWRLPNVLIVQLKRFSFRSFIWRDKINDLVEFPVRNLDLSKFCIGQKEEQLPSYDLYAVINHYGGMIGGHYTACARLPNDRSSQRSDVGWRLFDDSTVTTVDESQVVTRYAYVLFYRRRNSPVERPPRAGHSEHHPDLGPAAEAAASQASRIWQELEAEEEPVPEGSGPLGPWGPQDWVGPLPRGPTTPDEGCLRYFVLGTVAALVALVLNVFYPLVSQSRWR
Outline: (§1)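 In triplicate, 495 µg of HEK293T lysate per sample was incubated with fragment at 200 µM or vehicle for 3 h. Biotin-Ahx-Ub-VS was then added to 0.5 µM final for 1 h, and labelled DUBs were captured with NeutrAvidin, digested with LysC and trypsin, and measured by diaPASEF LC-MS/MS. Data are average log2 fragment/vehicle ratios by unpaired t-test from global-median-normalised Spectronaut label-free quantities, restricted to proteins with ≥2 unique peptides.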

[2] = target: USP24 (UniProt Q9UPU5)
Chain of USP24 (Q9UPU5 whole entry): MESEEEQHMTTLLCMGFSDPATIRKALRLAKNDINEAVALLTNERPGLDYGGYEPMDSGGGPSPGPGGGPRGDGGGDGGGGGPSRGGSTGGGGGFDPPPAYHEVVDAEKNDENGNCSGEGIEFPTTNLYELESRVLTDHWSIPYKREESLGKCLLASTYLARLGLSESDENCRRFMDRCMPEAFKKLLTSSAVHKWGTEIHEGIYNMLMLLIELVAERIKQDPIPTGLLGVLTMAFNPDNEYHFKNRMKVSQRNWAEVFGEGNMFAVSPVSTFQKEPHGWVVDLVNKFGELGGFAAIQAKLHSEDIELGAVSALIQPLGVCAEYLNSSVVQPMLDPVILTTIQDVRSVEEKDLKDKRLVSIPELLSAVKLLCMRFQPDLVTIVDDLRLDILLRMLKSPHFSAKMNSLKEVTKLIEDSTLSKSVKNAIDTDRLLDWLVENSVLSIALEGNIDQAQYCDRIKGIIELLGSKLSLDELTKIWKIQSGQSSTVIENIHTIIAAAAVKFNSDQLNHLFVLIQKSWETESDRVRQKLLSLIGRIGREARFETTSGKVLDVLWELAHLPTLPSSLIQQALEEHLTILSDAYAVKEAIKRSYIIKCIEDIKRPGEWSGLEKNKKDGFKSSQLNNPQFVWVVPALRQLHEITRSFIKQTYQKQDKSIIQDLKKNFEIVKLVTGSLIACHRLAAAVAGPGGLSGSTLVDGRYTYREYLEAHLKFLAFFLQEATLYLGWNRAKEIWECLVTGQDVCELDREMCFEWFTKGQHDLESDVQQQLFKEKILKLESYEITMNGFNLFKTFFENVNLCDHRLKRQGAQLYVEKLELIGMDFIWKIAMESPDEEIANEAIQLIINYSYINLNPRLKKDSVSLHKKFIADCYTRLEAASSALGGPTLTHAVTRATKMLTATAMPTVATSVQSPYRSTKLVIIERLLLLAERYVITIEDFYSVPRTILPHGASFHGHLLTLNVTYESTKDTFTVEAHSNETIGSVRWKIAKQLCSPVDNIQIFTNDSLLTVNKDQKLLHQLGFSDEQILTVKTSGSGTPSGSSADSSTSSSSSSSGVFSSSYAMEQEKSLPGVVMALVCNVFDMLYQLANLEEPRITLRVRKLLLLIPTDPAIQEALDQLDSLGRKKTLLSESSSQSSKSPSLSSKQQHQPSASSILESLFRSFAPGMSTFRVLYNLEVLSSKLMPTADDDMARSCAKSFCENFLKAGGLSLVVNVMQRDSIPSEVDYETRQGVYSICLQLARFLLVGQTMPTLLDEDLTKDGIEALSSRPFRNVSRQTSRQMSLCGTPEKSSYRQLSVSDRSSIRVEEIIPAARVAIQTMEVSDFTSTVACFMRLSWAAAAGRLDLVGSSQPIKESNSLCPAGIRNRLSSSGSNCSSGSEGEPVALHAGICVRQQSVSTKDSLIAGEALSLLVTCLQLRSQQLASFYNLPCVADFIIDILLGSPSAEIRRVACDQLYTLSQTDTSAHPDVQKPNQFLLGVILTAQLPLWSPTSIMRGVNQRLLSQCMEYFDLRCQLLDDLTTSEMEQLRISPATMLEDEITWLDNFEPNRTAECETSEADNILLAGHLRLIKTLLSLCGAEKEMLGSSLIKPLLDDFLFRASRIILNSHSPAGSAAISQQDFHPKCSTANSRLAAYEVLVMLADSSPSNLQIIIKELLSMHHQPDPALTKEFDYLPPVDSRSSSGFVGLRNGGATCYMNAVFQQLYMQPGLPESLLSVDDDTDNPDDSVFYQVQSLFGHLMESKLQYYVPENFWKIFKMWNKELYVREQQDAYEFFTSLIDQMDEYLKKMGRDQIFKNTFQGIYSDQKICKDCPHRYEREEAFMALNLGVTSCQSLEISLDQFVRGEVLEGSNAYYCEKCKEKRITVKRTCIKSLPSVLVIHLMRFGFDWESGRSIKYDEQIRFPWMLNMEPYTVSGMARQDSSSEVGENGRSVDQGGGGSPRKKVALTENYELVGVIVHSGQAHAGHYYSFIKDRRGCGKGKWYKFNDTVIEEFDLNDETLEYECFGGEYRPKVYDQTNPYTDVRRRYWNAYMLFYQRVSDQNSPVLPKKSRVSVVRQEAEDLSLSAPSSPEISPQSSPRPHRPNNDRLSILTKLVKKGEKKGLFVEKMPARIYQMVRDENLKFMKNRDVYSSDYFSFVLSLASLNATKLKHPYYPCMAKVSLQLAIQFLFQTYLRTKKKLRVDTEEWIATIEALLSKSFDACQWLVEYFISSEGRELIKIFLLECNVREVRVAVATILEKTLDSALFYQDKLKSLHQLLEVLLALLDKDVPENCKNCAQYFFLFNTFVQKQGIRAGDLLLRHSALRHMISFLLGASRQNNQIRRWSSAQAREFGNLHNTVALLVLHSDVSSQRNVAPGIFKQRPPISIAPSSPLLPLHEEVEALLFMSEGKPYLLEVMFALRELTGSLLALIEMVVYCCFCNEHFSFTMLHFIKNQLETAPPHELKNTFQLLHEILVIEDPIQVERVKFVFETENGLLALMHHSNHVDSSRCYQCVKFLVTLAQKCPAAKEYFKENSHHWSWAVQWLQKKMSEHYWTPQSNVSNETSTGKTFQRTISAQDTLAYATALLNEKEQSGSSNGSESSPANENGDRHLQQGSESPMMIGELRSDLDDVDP
Outline: as §1

[3] = target: T2, USP25 (UniProt Q9UHP3)
T2 sequence (whole entry): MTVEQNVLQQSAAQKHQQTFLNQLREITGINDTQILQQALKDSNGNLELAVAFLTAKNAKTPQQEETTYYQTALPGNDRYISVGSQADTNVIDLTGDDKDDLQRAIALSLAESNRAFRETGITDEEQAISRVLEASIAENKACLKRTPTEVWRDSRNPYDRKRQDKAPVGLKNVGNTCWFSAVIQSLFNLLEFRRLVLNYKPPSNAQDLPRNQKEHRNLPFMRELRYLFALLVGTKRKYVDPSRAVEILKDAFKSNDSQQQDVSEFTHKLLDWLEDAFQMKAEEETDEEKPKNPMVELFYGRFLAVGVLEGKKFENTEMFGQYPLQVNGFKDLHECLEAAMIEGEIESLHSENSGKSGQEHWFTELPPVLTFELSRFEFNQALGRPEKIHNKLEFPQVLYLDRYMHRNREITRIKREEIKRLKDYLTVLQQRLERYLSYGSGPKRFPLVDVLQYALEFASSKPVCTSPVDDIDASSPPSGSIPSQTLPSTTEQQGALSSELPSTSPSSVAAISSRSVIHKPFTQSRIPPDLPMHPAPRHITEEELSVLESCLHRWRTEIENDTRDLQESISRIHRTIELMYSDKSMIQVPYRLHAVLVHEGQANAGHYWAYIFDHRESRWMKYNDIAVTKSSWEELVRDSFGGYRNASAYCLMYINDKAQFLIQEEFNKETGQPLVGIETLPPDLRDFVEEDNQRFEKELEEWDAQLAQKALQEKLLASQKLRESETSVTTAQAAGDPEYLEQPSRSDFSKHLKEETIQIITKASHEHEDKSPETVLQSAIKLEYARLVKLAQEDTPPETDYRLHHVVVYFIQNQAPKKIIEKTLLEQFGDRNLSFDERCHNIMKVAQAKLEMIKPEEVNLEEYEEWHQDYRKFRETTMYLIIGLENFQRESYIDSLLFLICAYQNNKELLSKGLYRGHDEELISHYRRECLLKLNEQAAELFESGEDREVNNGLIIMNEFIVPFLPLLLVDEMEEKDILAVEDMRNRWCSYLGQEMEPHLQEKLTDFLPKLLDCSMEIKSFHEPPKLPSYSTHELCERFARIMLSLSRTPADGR
Outline: as §1

[4] = target: T3, USP28 (UniProt Q96RU2)
T3 sequence (whole entry): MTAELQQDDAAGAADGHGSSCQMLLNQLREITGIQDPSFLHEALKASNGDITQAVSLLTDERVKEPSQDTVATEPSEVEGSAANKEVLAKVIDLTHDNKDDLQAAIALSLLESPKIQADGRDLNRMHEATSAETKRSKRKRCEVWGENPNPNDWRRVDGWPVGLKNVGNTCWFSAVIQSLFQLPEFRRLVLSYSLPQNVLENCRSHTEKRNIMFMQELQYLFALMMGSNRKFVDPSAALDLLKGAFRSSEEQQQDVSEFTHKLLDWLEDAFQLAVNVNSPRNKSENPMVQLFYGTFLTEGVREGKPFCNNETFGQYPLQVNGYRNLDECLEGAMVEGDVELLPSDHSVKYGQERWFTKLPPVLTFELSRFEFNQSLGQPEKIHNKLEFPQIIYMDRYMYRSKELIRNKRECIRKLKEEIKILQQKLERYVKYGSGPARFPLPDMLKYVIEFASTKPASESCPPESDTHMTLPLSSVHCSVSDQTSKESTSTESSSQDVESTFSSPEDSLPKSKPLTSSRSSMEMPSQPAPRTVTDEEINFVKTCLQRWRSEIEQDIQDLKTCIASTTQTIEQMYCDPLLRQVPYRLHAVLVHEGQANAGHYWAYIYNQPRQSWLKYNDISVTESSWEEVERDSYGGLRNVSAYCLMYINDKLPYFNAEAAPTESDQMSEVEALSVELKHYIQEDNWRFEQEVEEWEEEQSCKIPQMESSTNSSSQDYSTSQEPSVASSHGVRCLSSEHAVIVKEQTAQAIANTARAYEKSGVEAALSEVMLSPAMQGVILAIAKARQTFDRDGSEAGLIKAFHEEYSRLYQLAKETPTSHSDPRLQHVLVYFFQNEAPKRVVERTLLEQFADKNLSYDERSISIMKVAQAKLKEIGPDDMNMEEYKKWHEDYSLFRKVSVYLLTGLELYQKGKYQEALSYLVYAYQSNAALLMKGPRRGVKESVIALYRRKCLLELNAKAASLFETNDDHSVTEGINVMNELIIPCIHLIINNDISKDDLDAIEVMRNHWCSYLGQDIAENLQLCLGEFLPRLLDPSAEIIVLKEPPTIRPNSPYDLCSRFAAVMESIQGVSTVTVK
Outline: as §1

Measured: log2 ratio of Biotin-Ahx-Ub-VS probe labelling

Cl.Cn1nccc1C(NC(=O)CCl)c1ccccc1 (centres undefined)
inactive: [1] -0.0802 | [2] -0.00471 | [3] -0.455 | [4] -0.472
